# ChEMBL document CHEMBL4296182, “CO-ADD screening of NIH NCI Diversity Set V”
# System: Staphylococcus aureus
# Assay: Antibacterial activity against Staphylococcus aureus MRSA ATCC 43300 (CO-ADD:GP_020); MIC in CAMBH media using NBS plates, by Resazurin F(560/590)
# Type: functional
# Conditions: Concentration 20 uM, ASSAY_TEST Inhibition of Bacterial Growth, detection method Resazurin, Fluorescence (ex560/em590), MEDIA CAMHB, plate type 384well, CORNING #3640, time 18 hr
row,Structure (SMILES),Inhibition [%]
1,COc1ccc2c(c1)CCCN2C(=N)Nc1ccc(Cl)cc1,-10.2
2,C=CCNC(S)=NCC,0.32
3,Nc1nc(O)c2ncn(C3CCCC3)c2n1,3.29
4,COC(=O)Cc1[nH]c(O)nc1C(=O)OC,5.51
5,Cc1cn(C2CC(O)C(CO)O2)c(=O)n(Cc2ccccc2)c1=O (centres undefined),4.94
6,Cc1cccnc1N=C(S)Nc1ncccc1C,10.58
7,N#Cc1nnn(-c2ccc(Cl)cc2)c1N,17.83
8,Nc1n[nH]c(CO)n1.O=C(O)CO,4.42
9,CS(=O)(=O)O.OC(c1cc(C(F)(F)F)nc2c(Cl)cc(Cl)cc12)C1CCCCN1 (centres undefined),10.44
10,Cc1cc(NC(=O)NC(=O)c2ccccc2NC(=O)C(C)N)ccc1Oc1ncc(Br)cn1.Cl (centres undefined),19.83
11,C=C1CC2(OC1=O)c1ccccc1CCc1ccccc12,-2.53
12,CC(=O)/C=C(\C)Nc1ccccc1O,8.26
13,CCCOc1ccc(-c2nc(-c3ccc(N)cc3)cs2)cc1,6.42
14,Clc1nnc(NC2CCCCC2)c(Cl)c1Cl,-0.25
15,Clc1ccc(-c2nc(-c3cc4cc(Cl)ccc4o3)cs2)cc1,-3.66
16,CC(=O)Nc1c(C)cc(OCC(=O)O)cc1C,2.34
17,CN(C)N1C(=O)c2c(Cl)c(Cl)c(Cl)c(Cl)c2C1=O,2.83
18,CCCCCCCCCCC(C(=O)O)C1(C(=O)O)CCC(=O)O1 (centres undefined),8.92
19,Cc1ccc(Nc2c(O)ncnc2O)cc1C,-23.26

# System: Acinetobacter baumannii
# Assay: Antibacterial activity against Acinetobacter baumannii ATCC 19606 (CO-ADD:GN_034); MIC in CAMBH media using NBS plates, by Resazurin F(560/590)
# Type: functional
# Conditions: Concentration 20 uM, ASSAY_TEST Inhibition of Bacterial Growth, detection method Resazurin, Fluorescence (ex560/em590), MEDIA CAMHB, plate type 384well, CORNING #3640, time 18 hr
row,Structure (SMILES),Inhibition [%]
1,NC(=O)C1=CC2C3C=CC2(O)C(=O)OC3O1 (centres undefined),9.98
2,CC12C(=O)N(c3nccs3)C(=O)C1(C)C1CCC2O1 (centres undefined),6.5
3,O=C(O)c1nn(-c2ccccc2-c2nnc(O)nc2O)c(=O)[nH]c1=O,10.46
4,Cc1ccc(/N=N/c2ccc(N)cc2C)c(S(N)(=O)=O)c1,-6.13
5,CCCN=C(S)Nc1ccccc1,-0.42
6,O=C(N(c1ccccc1)c1ccccc1)N(c1ccccc1)c1ccccc1,0.28
7,Clc1[nH]cnc2nccc1-2,-14.17
8,COc1ccc(OC)c(NC(=O)c2cc3oc4ccccc4c3cc2O)c1,8.19
9,Cc1nc(Br)c(Br)c(C)c1Br,-12.31
10,COc1ccc(C(=S)N2CCN(c3ccccc3C)CC2)cc1,-20.13
11,Nc1ccc(NC(=O)Nc2ccc(N)cc2)cc1,-11.79
12,c1ccc2[nH]c(-c3ccncc3)nc2c1,-5.55
13,CCOC(=O)Nc1c(Cl)n(C)c(=O)n(C)c1=O,9.75
14,CC(NC(=O)c1ccc(Cl)c(Cl)c1)c1ccc(-c2ccccc2)cc1 (centres undefined),7.23
15,Oc1ccc(Nc2ccc3ccccc3c2)cc1,-10.62
16,CCN(CC)C(=O)Cn1ccc(NC(C)=O)nc1=O,-19.36
17,Cc1ccn(C)c(=N)c1,-6.78
18,NC(=O)c1nnsc1-c1ccc(-c2snnc2C(N)=O)cc1,9.25

row,Structure (SMILES),Inhibition [%]
1,Cc1cc(N2CCOCC2)nc(N2CCOCC2)n1,-0.73
2,N#Cc1c(N)nc(N)nc1Nc1ccc(Br)cc1,-8.2
3,COc1ccc2c(c1)CCCN2C(=N)Nc1ccc(Cl)cc1,2.99
4,C=CCNC(S)=NCC,-1.02
5,Nc1nc(O)c2ncn(C3CCCC3)c2n1,-9.23
6,COC(=O)Cc1[nH]c(O)nc1C(=O)OC,-8.26
7,Cc1cn(C2CC(O)C(CO)O2)c(=O)n(Cc2ccccc2)c1=O (centres undefined),6.87
8,Cc1cccnc1N=C(S)Nc1ncccc1C,20.87
9,N#Cc1nnn(-c2ccc(Cl)cc2)c1N,3.74
10,Nc1n[nH]c(CO)n1.O=C(O)CO,-8.74
11,CS(=O)(=O)O.OC(c1cc(C(F)(F)F)nc2c(Cl)cc(Cl)cc12)C1CCCCN1 (centres undefined),6.66
12,Cc1cc(NC(=O)NC(=O)c2ccccc2NC(=O)C(C)N)ccc1Oc1ncc(Br)cn1.Cl (centres undefined),-8.48
13,C=C1CC2(OC1=O)c1ccccc1CCc1ccccc12,-14.2
14,CC(=O)/C=C(\C)Nc1ccccc1O,-10.28
15,CCCOc1ccc(-c2nc(-c3ccc(N)cc3)cs2)cc1,13.93
16,Clc1nnc(NC2CCCCC2)c(Cl)c1Cl,-5.61
17,Clc1ccc(-c2nc(-c3cc4cc(Cl)ccc4o3)cs2)cc1,8.53
